# Values joined by “and” are separate entries in the source; they are usually repeats but may differ in a detail not shown here. Identical values can stand only once. A number with no mark means an inactive call. Inconclusive results are not listed. Where a call stands in place of a potency, no number is given. Active and inactive are the calls of the source. Unless noted, calls follow the shape of the dose curve; as a rule, active = well fitted curve in the direction sought with a large enough effect in the repeat runs; inconclusive = weak or mixed curves; inactive = no such curve, though single readings can be large; an effect the other way counts as inactive or inconclusive.
# Tests used:
# [1] = qHTS assay to identify small molecule agonists of the estrogen receptor alpha (ER-alpha) signaling pathway in the presence of an antagonist - cell viability counter screen (AID 1259386);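 also: cells exposed to compounds for 22 h at 37 °C before the viability read; nearly all actives have a fitted effect of over 30% in size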; also: potency is read from the fitted curve at half-maximal effect; as to activity change, negative = cytotoxicity: series mostly up to about 92 µM
# Outline: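 Viability counter screen using VM7Luc4E2 (full-length ER-alpha, four ERE-luciferase). The cells were treated with compounds alongside ICI-182,780 10.0nM for 22hr, and live-cell protease fluorescence was quantified with CellTiter-Fluor.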
# [2] = molecular target: Progesterone receptor (Homo sapiens) (UniProt P06401); experiment: qHTS assay to identify small molecule agonists of the progesterone receptor (PR) signaling pathway (AID 1346784; calls by dose curve; also: nearly all actives have a fitted effect of over 30% in size; also: potency is read from the fitted curve at half-maximal effect)
# Progesterone receptor (Homo sapiens), sequence (P06401 whole entry, looked up): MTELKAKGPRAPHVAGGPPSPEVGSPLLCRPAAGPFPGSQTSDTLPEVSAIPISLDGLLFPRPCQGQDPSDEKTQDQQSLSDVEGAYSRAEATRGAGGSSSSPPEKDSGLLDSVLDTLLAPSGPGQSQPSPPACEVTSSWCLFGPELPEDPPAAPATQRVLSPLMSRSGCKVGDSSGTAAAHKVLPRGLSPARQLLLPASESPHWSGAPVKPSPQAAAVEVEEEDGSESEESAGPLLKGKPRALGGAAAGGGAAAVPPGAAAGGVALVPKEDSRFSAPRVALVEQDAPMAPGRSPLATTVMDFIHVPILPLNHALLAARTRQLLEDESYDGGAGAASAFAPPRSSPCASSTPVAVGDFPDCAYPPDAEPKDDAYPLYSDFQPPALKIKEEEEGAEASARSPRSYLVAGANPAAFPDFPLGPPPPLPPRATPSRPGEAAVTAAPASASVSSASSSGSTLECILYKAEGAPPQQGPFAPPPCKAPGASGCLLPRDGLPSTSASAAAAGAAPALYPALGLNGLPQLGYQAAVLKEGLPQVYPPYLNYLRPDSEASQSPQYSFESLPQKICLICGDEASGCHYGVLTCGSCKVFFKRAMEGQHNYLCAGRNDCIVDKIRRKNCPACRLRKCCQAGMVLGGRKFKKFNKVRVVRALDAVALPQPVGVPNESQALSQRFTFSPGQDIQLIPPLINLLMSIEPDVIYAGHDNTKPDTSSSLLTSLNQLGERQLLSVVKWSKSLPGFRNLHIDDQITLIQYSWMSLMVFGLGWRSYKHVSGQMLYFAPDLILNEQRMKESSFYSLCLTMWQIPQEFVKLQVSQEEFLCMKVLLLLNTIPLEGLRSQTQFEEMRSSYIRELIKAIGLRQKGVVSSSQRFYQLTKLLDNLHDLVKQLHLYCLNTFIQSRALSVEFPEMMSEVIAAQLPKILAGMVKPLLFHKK
# Outline: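 Using charcoal-stripped serum (2%) to limit endogenous steroids, PR-UAS-bla HEK 293T cells received compounds for 16 hr at 37C after 6 hr plating; beta-lactamase FRET fluorescence was recorded following 2 hr substrate loading at room temperature.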
# [3] = molecular target: Progesterone receptor (Homo sapiens) (UniProt P06401); experiment: qHTS assay to identify small molecule antagonists of the progesterone receptor (PR) signaling pathway (AID 1346795; active = well fitted inhibition curve with a large enough effect in the signal ratio in the repeat runs, not every such curve was filed as active; the % refers to the signal ratio; also: potency is read from the fitted curve at half-maximal effect)
# Outline: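 Inhibition of R5020-induced (1 nM final) beta-lactamase reporter signal in PR-UAS-bla HEK293T cells was scored by FRET fluorescence after overnight (16 hr) compound treatment.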
# [4] = qHTS assay to identify small molecule agonists of the progesterone receptor (PR) signaling pathway - cell viability counter screen (AID 1346799; calls by dose curve; also: nearly all actives have a fitted effect of over 45% in size; also: potency is read from the fitted curve at half-maximal effect)
# Outline: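 Cytotoxicity in PR-bla HEK293T cells: 16 h compound, 37C; CellTiter-Glo added post-FRET read; luminescence after 30 min RT.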
# [5] = qHTS assay to identify small molecule antagonists of the TGF-beta/Smad signaling pathway - cell viability counter screen (AID 1346824); also: nearly all actives have a fitted effect of over 50% in size
# Outline: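 SBE-bla HEK 293T cells were plated overnight at 37 C, then given compounds in DMSO plus TGF-beta1 (added as 0.25 ng/mL solution) for 5 hr. After the bla read, CellTiter-Glo was added to the same wells and luminescence read after 30 min at room temperature.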
# [6] = qHTS assay to identify small molecule agonists of the TGF-beta/Smad signaling pathway - cell viability counter screen (AID 1346829); also: top concentration of the series differs between compounds; nearly all actives have a fitted effect of over 45% in size
# Outline: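 After overnight seating at 37 C and 5% CO2, reporter cells got compounds for 5 hr and FRET substrate for 2 hr; cell viability then came from CellTiter-Glo luminescence.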
# [7] = qHTS assay to identify small molecule agonists of the TGF-beta/Smad signaling pathway (AID 1346859; active = well fitted activation curve with a large enough effect in the signal ratio in the repeat runs, not every such curve was filed as active; the % refers to the signal ratio; also: series mostly up to about 77 µM)
# Outline: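 Stable Smad binding element-beta-lactamase HEK 293T cells; 5 hr compound exposure at 37 C under 5% CO2; 2 hr room-temperature substrate step; fluorescence excited at 405 nm, collected at 460 nm and 530 nm.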
# [8] = molecular target: Thyrotropin-releasing hormone receptor (Homo sapiens) (UniProt P34981); experiment: qHTS assay to identify small molecule antagonists of the thyrotropin-releasing hormone receptor (TRHR) signaling pathway (AID 1346877; active = well fitted inhibition curve with a large enough effect in the repeat runs, not every such curve was filed as active; also: series mostly up to about 51 µM)
# Thyrotropin-releasing hormone receptor (Homo sapiens), sequence (P34981 whole entry, looked up): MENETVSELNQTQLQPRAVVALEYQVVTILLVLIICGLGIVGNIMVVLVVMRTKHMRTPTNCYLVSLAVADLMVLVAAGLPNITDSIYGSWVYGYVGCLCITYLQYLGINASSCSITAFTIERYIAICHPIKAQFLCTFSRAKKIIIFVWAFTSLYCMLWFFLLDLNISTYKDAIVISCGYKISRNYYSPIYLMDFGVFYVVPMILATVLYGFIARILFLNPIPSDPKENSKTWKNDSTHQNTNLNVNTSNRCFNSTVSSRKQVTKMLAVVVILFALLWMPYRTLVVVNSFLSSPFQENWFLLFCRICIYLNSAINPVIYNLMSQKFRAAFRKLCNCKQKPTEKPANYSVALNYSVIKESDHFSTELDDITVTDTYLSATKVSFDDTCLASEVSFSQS
# Outline: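 Following an 18 h incubation at 37 °C and a 2 h calcium dye load, TRHR-HEK293 cells were exposed to compound (5 min, room temperature) and challenged with TRH, 1 nM final.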
# [9] = molecular target: Thyrotropin-releasing hormone receptor (Homo sapiens) (UniProt P34981); experiment: qHTS assay to identify small molecule agonists of the thyrotropin-releasing hormone receptor (TRHR) signaling pathway (AID 1346891; calls by dose curve;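 also: HEK293 cells expressing TRHR with calcium dye readout; series mostly up to about 58 µM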)
# Outline: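 In 1536-format, 1500 TRHR-Hek293 cells per well grew 18 h, took up calcium dye for 2 h at 37 °C, received compound, and were read kinetically; 15-point titrations, triplicates.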
# [10] = qHTS assay to identify small molecule antagonists of the progesterone receptor (PR) signaling pathway - cell viability counter screen (AID 1346798); also: nearly all actives have a fitted effect of over 50% in size; also: potency is read from the fitted curve at half-maximal effect; as to activity change, negative = cytotoxicity: series mostly up to about 92 µM
# Outline: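 ATP content as viability readout: CellTiter-Glo luminescence, 30 min room temperature, in PR-UAS-bla HEK293T cells after 16 hr compound/R5020 treatment at 37C and 5% CO2.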
compound,measurement,setting,value
Cc1cccc(N(C)C(=S)Oc2ccc3c(c2)C2CCC3C2)c1 (stereo not drawn),Potency,[1],inactive
same,Potency,[2],inactive
same,Potency,[3],15 µM (active)
same,Potency,[4],inactive
same,Potency,[5],inactive
same,Potency,[6],inactive
same,Potency,[7],inactive
same,Potency,[8],inactive
same,Potency,[9],inactive
N#CSc1ccc(N)c([N+](=O)[O-])c1,Potency,[1],48.9 µM (active)
same,Potency,[2],inactive
same,Potency,[10],inactive
same,Potency,[4],inactive
same,Potency,[5],inactive
same,Potency,[6],inactive
same,Potency,[7],inactive
CCCCCCC[N+](CC)(CC)CCCCc1ccc(Cl)cc1,Potency,[1],26.6 µM (active)
same,Potency,[2],inactive
same,Potency,[3],inactive
same,Potency,[6],inactive
same,Potency,[8],inactive
same,Potency,[9],inactive
CC1=NC(C)OC1C (stereo not drawn),Potency,[1],inactive
same,Potency,[2],inactive
same,Potency,[10],inactive
same,Potency,[4],inactive
same,Potency,[5],inactive
same,Potency,[6],inactive
same,Potency,[7],inactive
same,Potency,[8],inactive
same,Potency,[9],inactive
CC[C@H](c1ccc(O)cc1)[C@@H](CC)c1ccc(O)cc1,Potency,[1],inactive
same,Potency,[2],inactive
same,Potency,[3],7.7 µM (active) and 7.5 µM (active)
same,Potency,[5],inactive
same,Potency,[6],inactive
same,Potency,[7],inactive
CCC(Cl)C(Cl)C(Cl)CC(Cl)C(Cl)C(C)Cl (stereo not drawn),Potency,[1],inactive
same,Potency,[2],inactive
same,Potency,[3],17.2 µM (active)
same,Potency,[10],inactive
same,Potency,[6],inactive
same,Potency,[7],inactive
same,Potency,[8],inactive
same,Potency,[9],inactive
COC(=O)C1=C(C)NC(C)=C(C(=O)OCCc2ccc(N3CCN(C(c4ccccc4)c4ccccc4)CC3)cc2)C1c1cccc([N+](=O)[O-])c1 (stereo not drawn),Potency,[1],inactive
same,Potency,[2],inactive
same,Potency,[10],inactive
same,Potency,[4],inactive
same,Potency,[5],inactive
same,Potency,[6],inactive
same,Potency,[7],inactive
[O-][n+]1ccccc1SSc1cccc[n+]1[O-],Potency,[1],8.2 µM (active)
same,activation,[2],-12.3% [at 19 µM]
same,Potency,[10],0.116 µM (active)
same,Potency,[4],0.116 µM (active)
same,"viability change, negative = cytotoxic",[5],-6.42% [at 15.8 µM]
same,"activity change, negative = cytotoxicity",[6],-3.22% [at 15.8 µM]
same,activation,[7],-0.0146% [at 15.8 µM]
same,"activity, negative = inhibition",[8],-2.61% [at 10.5 µM]
same,activation,[9],5.02% [at 11.8 µM]
NC(=O)CC[C@@H]1NC(=O)[C@H](Cc2ccccc2)NC(=O)[C@H](Cc2ccc(O)cc2)NC(=O)CCSSC[C@@H](C(=O)N2CCC[C@H]2C(=O)N[C@@H](CCCN=C(N)N)C(=O)NCC(N)=O)NC(=O)[C@H](CC(N)=O)NC1=O,Potency,[1],inactive
same,Potency,[2],inactive
same,Potency,[3],inactive
same,Potency,[4],inactive
same,Potency,[6],inactive
same,Potency,[7],inactive
Cc1ccc(O)c(C(C)(C)C)c1,Potency,[1],inactive
same,Potency,[2],inactive
same,Potency,[10],inactive
same,Potency,[4],inactive
same,Potency,[5],inactive
same,Potency,[6],inactive
same,Potency,[7],inactive
O=Cc1cc(O)ccc1Br,Potency,[1],inactive
same,Potency,[2],0.983 µM (active)
same,Potency,[3],55.3 µM (active)
same,Potency,[5],inactive
same,Potency,[6],inactive
same,Potency,[7],inactive
CCC1OCC(COc2ccc(Oc3ccccc3)cc2)O1 (stereo not drawn),Potency,[1],inactive
same,Potency,[2],inactive
same,Potency,[3],54.5 µM (active)
same,Potency,[5],inactive
same,Potency,[6],inactive
same,Potency,[7],inactive
same,Potency,[8],inactive
same,Potency,[9],inactive
CCCCCCCCCCC=O,Potency,[1],inactive
same,Potency,[2],inactive
same,Potency,[10],inactive
same,Potency,[4],inactive
same,Potency,[5],inactive
same,Potency,[6],inactive
same,Potency,[7],inactive
same,Potency,[8],inactive
CCCCCCCCS(=O)C(C)Cc1ccc2c(c1)OCO2 (stereo not drawn),Potency,[1],inactive
same,Potency,[2],inactive
same,Potency,[3],44.1 µM (active)
same,Potency,[5],inactive
same,Potency,[6],inactive
same,Potency,[7],inactive
same,Potency,[9],inactive
NNC(=O)c1cccc(C(=O)NN)c1,Potency,[1],inactive
same,Potency,[2],inactive
same,Potency,[10],inactive
same,Potency,[4],inactive
same,Potency,[5],inactive
same,Potency,[6],inactive
same,Potency,[7],inactive
same,Potency,[8],inactive
same,Potency,[9],inactive
CN(C)c1ccc(SC#N)cc1,Potency,[1],inactive
same,Potency,[2],inactive
same,Potency,[10],inactive
same,Potency,[4],inactive
same,Potency,[5],inactive
same,Potency,[6],inactive
same,Potency,[7],inactive
same,Potency,[8],inactive
same,Potency,[9],inactive
Oc1cccc2cc3cccc(O)c3c(O)c12,Potency,[1],inactive
same,Potency,[2],inactive
same,Potency,[10],inactive
same,Potency,[4],inactive
same,Potency,[5],inactive
same,Potency,[6],inactive
same,Potency,[7],inactive
Clc1ccc(C(Cn2ccnc2)OCc2ccc(Sc3ccccc3)cc2)c(Cl)c1 (stereo not drawn),Potency,[1],inactive
same,Potency,[2],inactive
same,Potency,[3],29.8 µM (active)
same,Potency,[4],inactive
same,Potency,[5],inactive
same,Potency,[6],inactive
same,Potency,[7],inactive
same,Potency,[8],inactive
same,Potency,[9],inactive
O=C(c1ccc(F)cc1)C1CCN(CCn2c(=O)[nH]c3ccccc3c2=O)CC1,Potency,[1],inactive
same,Potency,[2],inactive
same,Potency,[10],inactive
same,Potency,[4],inactive
same,Potency,[5],inactive
same,Potency,[6],inactive
Cc1c(C)c2c(c(C)c1OC(=O)CCC(=O)O)CC[C@@](C)(CCC[C@H](C)CCC[C@H](C)CCCC(C)C)O2,Potency,[1],inactive
same,Potency,[2],inactive
same,Potency,[3],inactive
same,Potency,[5],inactive
same,Potency,[6],inactive
same,Potency,[8],inactive
same,Potency,[9],inactive
O=C1c2c(O)ccc(Nc3ccc(CCO)cc3)c2C(=O)c2c([N+](=O)[O-])ccc(O)c21,Potency,[1],30.6 µM (active)
same,Potency,[2],inactive
same,Potency,[10],inactive
same,Potency,[4],inactive
same,Potency,[5],inactive
same,Potency,[6],inactive
same,Potency,[7],inactive
same,Potency,[8],inactive
CCCCN1CCCC[C@H]1C(=O)Nc1c(C)cccc1C,Potency,[1],inactive
same,Potency,[2],inactive
same,Potency,[3],inactive
same,Potency,[5],inactive
same,Potency,[6],inactive
same,Potency,[7],inactive
same,Potency,[8],inactive
same,Potency,[9],inactive
CCCCCCCCCCCCCCCC(=O)OC[C@H](O)[C@H]1OC(=O)C(O)=C1O,Potency,[1],inactive
same,Potency,[2],inactive
same,Potency,[3],inactive
same,Potency,[4],27.3 µM (active)
same,Potency,[5],inactive
same,Potency,[6],inactive
same,Potency,[7],inactive
same,Potency,[8],inactive
O=c1[nH]cnc2nc[nH]c12,Potency,[1],inactive
same,Potency,[2],inactive
same,Potency,[10],inactive
same,Potency,[4],inactive
same,Potency,[5],inactive
same,Potency,[6],inactive
same,Potency,[7],inactive
same,Potency,[8],inactive
same,Potency,[9],inactive
